# Source: PubChem BioAssay (NCI)
# The panel holds about 83,000 compounds, 20% with a hit somewhere; the sample as a whole holds those more often.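 A percent growth of 40 corresponds to 60% growth inhibition; 0 means no net growth; -100 means all cells died. Active threshold: below 10.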 Unmarked numbers belong to inactive results. Active and inactive are the calls of the source.
# Tests used:
# Experiment in all cases: NCI-60 one-dose screen, 48 h (100 = growth as untreated, 0 = no growth, -100 = all killed)
# Conditions in all cases: 10 µM unless noted
# SR leukemia = system: SR leukemia
# RPMI-8226 leukemia = system: RPMI-8226 leukemia
# OVCAR-8 ovarian = system: OVCAR-8 ovarian
# OVCAR-5 ovarian = system: OVCAR-5 ovarian
# OVCAR-4 ovarian = system: OVCAR-4 ovarian
# SK-OV-3 ovarian = system: SK-OV-3 ovarian
# OVCAR-3 ovarian = system: OVCAR-3 ovarian
# HS 578T breast = system: HS 578T breast
# NCI/ADR-RES ovarian = system: NCI/ADR-RES ovarian
# T-47D breast = system: T-47D breast
# BT-549 breast = system: BT-549 breast
# MDA-MB-435 melanoma = system: MDA-MB-435 melanoma
# SW-620 colon = system: SW-620 colon
# MCF7 breast = system: MCF7 breast
# HCT-116 colon = system: HCT-116 colon
# HCC-2998 colon = system: HCC-2998 colon
# KM12 colon = system: KM12 colon
SMILES,growth (SR leukemia),growth (RPMI-8226 leukemia),growth (OVCAR-8 ovarian),growth (OVCAR-5 ovarian),growth (OVCAR-4 ovarian),growth (SK-OV-3 ovarian),growth (OVCAR-3 ovarian),growth (HS 578T breast),growth (NCI/ADR-RES ovarian),growth (T-47D breast),growth (BT-549 breast),growth (MDA-MB-435 melanoma),growth (SW-620 colon),growth (MCF7 breast),growth (HCT-116 colon),growth (HCC-2998 colon),growth (KM12 colon)
CC(=O)N1N=C(c2ccc(C(F)(F)F)c(F)c2)CC1c1[nH]c(C)c(C(=O)NCC(F)(F)F)c1C (stereo not given),86.9%,90.7%,41.9%,79.3%,13.6%,75.2%,68.3%,31.8%,78.5%,43.5%,89.9%,76.7%,94.3%,73.6%,34%,72.1%,60.2%
N#CC(C#N)N=Nc1ccc(Br)cc1,-15.2% (active),11.5%,28%,68.3%,17.7%,60.3%,17.7%,87.1%,60.9%,8.56% (active),49.2%,71.7%,18.4%,19.4%,13.4%,46%,80.8%
CCOC(=O)c1c(C(=O)c2cn(C)c3ccc(Br)cc23)c(-c2cn(C)c3ccc(Br)cc23)n(NC(=O)OC(C)(C)C)c1C,89.1% [100 µM],69.2% [100 µM],71.8% [100 µM],92.3% [100 µM],105% [100 µM],54.8% [100 µM],88.5% [100 µM],46.8% [100 µM],85.4% [100 µM],58.8% [100 µM],39.2% [100 µM],96.5% [100 µM],91.8% [100 µM],78.3% [100 µM],54% [100 µM],111% [100 µM],89.4% [100 µM]
CC(=O)Oc1ccc(C)cc1C,102%,102%,110%,102%,105%,106%,111%,109%,108%,97.9%,90.8%,113%,108%,77.7%,98.3%,112%,103%
COc1ccc(C(O)c2cc3c(N)c(C(=O)Nc4cccc(Br)c4)sc3nc2C)cc1 (stereo not given),8.67% (active),10.9%,13.1%,11.2%,39.7%,17.9%,3.84% (active),-6% (active),13.1%,53.2%,3.53% (active),-33.4% (active),23.7%,9.88% (active),6.39% (active),-33.9% (active),0.956% (active)
COc1c(B(O)O)cccc1-c1cc(C)c2c(ccc3[nH]ncc32)n1,27.5%,68.7%,64.1%,72.1%,122%,59.3%,113%,8.78% (active),83.3%,84.1%,23.1%,92%,63.5%,71.8%,41.7%,105%,
Cn1c(=O)c2nc(/C=C/c3ccccc3)c(=O)[nH]c2n(C)c1=S,111%,110%,105%,110%,107%,118%,116%,107%,106%,104%,110%,103%,98.9%,93.9%,105%,106%,104%
O=C(CN1CCOCC1)Nc1nc(-c2cc3ccccc3oc2=O)cs1,102%,104%,99.4%,95.5%,102%,116%,105%,92.8%,103%,111%,98.5%,104%,101%,79.2%,99%,103%,100%
Cc1ccc2c(Cn3cc(CSc4nc5ccccc5o4)nn3)cc(=O)oc2c1,99.6%,100%,97.4%,116%,107%,81%,115%,107%,99.3%,100%,104%,102%,106%,100%,104%,115%,113%
Cc1ccc2c(n1)C(=O)C(Br)=C(CC(C)C)C2=O,17%,53%,97.6%,102%,104%,101%,53.1%,102%,98.4%,82%,99.4%,104%,64%,93.2%,61.6%,105%,99.3%
COc1ccc(C2CC(c3ccc(Nc4nc(Nc5ccccc5)nc(Nc5ccccc5)n4)cc3)=NN2C(C)=O)cc1 (stereo not given),88.2%,73.7%,83%,104%,89.7%,124%,91.4%,102%,,73.4%,166%,93.7%,104%,129%,96.5%,110%,112%
O=C(Nn1c2c(sc1=NC1CC1)C(=O)c1ccccc1C2=O)c1cc2ccc1CCc1ccc(cc1)CC2,29.4%,19.5%,3.79% (active),111%,40.5%,59.1%,1.11% (active),46.2%,17.8%,20.4%,37.2%,-93.2% (active),18.3%,11.5%,-9.1% (active),61.4%,35.2%
O=[N+]([O-])c1cccc(-c2nc3cc4nc5ccccc5[nH]c4cc3n2)c1,93.4%,101%,98.2%,111%,98.3%,102%,98.7%,109%,101%,87.5%,102%,112%,112%,77.7%,93.1%,112%,100%
COc1cc(-c2csc(NC(=O)c3ccc(N4CCOCC4)c(C(F)(F)F)c3)n2)cc(OC)c1OC,23.3%,6.74% (active),2.22% (active),83.9%,23.1%,74.5%,38.3%,60%,3.62% (active),-5.81% (active),-7.47% (active),35.1%,48.9%,19.2%,16%,60.2%,16.9%
CCN1C(=S)N(c2ccccc2)C2C1NN=c1s/c(=C3\C(=O)N(C(C)C)c4ccccc43)c(=O)n12 (stereo not given),46.2%,97.4%,54.1%,93.9%,1.68% (active),104%,84.2%,54.8%,64.1%,62.8%,96.6%,93.3%,75.6%,64.7%,41.7%,109%,81.7%
Cc1cc(N2CCCCC2)cc(C)c1-c1csc(NC(=O)c2ccncc2)n1,37.7%,37.5%,51.2%,92.6%,24.2%,62.6%,50.5%,75.2%,56.4%,34.3%,57.6%,37.1%,69.9%,32.6%,20.7%,97.4%,64.5%
